From PubChem BioAssay come the findings set out here.

The structures appear in SMILES notation. Active and inactive are the calls of the source.

Test [1] deals with Albumin (Bos taurus) (UniProt P02769). In words: bovine serum albumin binders on microarray, profiling panel, artefact control for SMM control protein annotation, biochemical, small-molecule microarray, Alexa647 label, 635/667 nm fluorescence (AID 1118).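 Also: score merges 667 nm emission intensity and signal-to-noise per printed compound spot.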 The note with it: BSA-A647 binding, fluorescence 635 nm, higher = more signal.
Chain of Albumin (Bos taurus) (P02769 whole entry, looked up): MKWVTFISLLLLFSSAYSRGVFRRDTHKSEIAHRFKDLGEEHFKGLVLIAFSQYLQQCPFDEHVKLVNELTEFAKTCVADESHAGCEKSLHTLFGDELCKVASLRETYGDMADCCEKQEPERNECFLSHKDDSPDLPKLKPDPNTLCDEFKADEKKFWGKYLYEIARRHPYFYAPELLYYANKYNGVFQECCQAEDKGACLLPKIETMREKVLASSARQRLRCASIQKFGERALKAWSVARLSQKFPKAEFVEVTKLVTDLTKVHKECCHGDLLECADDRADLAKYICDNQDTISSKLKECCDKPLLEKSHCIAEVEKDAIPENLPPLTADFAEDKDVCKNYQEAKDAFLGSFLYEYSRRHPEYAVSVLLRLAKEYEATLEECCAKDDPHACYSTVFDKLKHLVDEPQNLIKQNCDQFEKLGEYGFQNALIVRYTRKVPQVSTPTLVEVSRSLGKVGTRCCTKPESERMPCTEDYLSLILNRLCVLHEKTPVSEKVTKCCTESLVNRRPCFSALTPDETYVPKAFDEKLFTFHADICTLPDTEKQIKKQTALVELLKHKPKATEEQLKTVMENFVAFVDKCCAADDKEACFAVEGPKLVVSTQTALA
Test [2] is described as follows: small-molecule microarray binders of probe aXIP, primary screen, biochemical, NeuroSMM set, 635/667 nm fluorescence (AID 1119).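 Also: probe is the protein aXip251-270 applied at 1 µg/mL to compound-printed slides; binding of probe to printed compounds measured as 667 nm fluorescence plus signal to noise.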 The note with it: higher = more signal, called active from +8 up or from −8 down.
A short description of test [3]: small-molecule binders of probe aNOTCH3, primary screen, biochemical, small-molecule microarray, 635/667 nm fluorescence (AID 1120).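 Also: probe is a biotin-tagged antibody raised against NOTCH3 rather than NOTCH3 protein; score merges spot fluorescence near 667 nm with spot signal to noise.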 Conditions: higher = more signal.
The nature of test [4]: small-molecule binders of probe aNOTCH2, primary screen, biochemical, small-molecule microarray, 635/667 nm fluorescence (AID 1121).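 Also: score merges feature fluorescence read at 667 nm with its signal to noise.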 The note with it: higher = more signal.
The target in test [5] is Carbonic anhydrase 2 (Homo sapiens) (UniProt P00918). Nature of the test: CAII small-molecule binders, profiling panel, biochemical, small-molecule microarray, Alexa647-labelled CAII (AID 1122). Conditions: CAII-A647 binding fluorescence, higher = more signal.
The nature of test [6]: COS7 lysate on small-molecule microarray, probe aHis, 635 nm (AID 1123).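 Also: z-score combines 667nm fluorescence intensity with signal-to-noise per printed compound spot.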 The note with it: COS7 cell lysate, fluorescence, higher = more signal.
A short description of test [7]: compound binding in COS7 lysate, probe aLAP1, primary screen, cell lysate, small-molecule microarray (AID 1124).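 Also: lysate comes from COS7 cells expressing LAP1 and is applied at 0.3 µg/mL; score merges spot fluorescence near 667 nm with signal-to-noise over triplicate slides.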 Conditions: probe aLAP1, fluorescence, higher = more signal.
Test [8] deals with Sam68 (KHDRBS1). In words: Sam68 small-molecule binders, primary screen, biochemical, small-molecule microarray, 635 nm fluorescence (AID 1125).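 Also: score merges 667 nm channel intensity with signal to noise over triplicate slides.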 The note with it: small-molecule microarray binding, higher = more signal.
Test [9] relates to Chordin-like protein 2 (CHRDL2). Nature of the test: CHRDL2 small-molecule binders, primary screen, biochemical, small-molecule microarray, 635 nm fluorescence (AID 1126).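 Also: printed compound slides probed with Chrdl2 protein at 4 µg/mL for 1 h at 4 C; score merges 667 nm emission intensity with signal to noise over three replicate slides.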 Conditions: small-molecule microarray binding, fluorescence 635 nm; higher = more signal.
For test [10], the target named is Concanavalin-A (Canavalia ensiformis) (UniProt P02866). Nature of the test: ConA small-molecule binders, primary screen, artefact control for SMM control protein annotation, biochemical, small-molecule microarray, Alexa647 label, 635 nm (AID 1127).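 Also: z combines 667 nm emission intensity with signal-to-noise across three replicate slides.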 Conditions: ConA-A647 binding fluorescence, higher = more signal.
Chain of Concanavalin-A (Canavalia ensiformis) (P02866 whole entry, looked up): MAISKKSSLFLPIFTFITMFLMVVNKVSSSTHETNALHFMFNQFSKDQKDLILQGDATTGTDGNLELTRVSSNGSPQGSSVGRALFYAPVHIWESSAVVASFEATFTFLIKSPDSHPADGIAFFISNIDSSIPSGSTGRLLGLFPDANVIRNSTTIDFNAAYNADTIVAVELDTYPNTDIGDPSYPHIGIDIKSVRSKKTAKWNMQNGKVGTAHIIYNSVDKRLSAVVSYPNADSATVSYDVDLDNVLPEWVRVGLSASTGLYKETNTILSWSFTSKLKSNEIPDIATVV
The nature of test [11]: anti-His antibody binders, primary screen, artefact control for SMM control protein annotation, biochemical, small-molecule microarray, 635 nm fluorescence (AID 1128).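 Also: score merges feature fluorescence with signal-to-noise for each printed compound spot.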 Conditions: anti-His Alexa647 antibody binding, higher = more signal.
The subject of test [12] is Human papillomavirus type 1a E7 protein (residues 1-88). Nature of the test: HPV1a E7 small-molecule binders, primary screen, biochemical, small-molecule microarray, residues 1-88, 635 nm (AID 1129). The note with it: small-molecule microarray binding, fluorescence 635 nm; higher = more signal.
The target of test [13] is Focal adhesion kinase 1 (Homo sapiens) (UniProt Q05397). In words: small-molecule microarray binders of FAK, primary screen, biochemical, 635/667 nm fluorescence, BSA, DTT (AID 1130).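 Also: composite of spot emission at 667 nm and signal to noise over triplicate slides.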 The note with it: PTK2 binding, 635 nm fluorescence, higher = more signal.
Chain of Focal adhesion kinase 1 (Homo sapiens) (Q05397 whole entry, looked up): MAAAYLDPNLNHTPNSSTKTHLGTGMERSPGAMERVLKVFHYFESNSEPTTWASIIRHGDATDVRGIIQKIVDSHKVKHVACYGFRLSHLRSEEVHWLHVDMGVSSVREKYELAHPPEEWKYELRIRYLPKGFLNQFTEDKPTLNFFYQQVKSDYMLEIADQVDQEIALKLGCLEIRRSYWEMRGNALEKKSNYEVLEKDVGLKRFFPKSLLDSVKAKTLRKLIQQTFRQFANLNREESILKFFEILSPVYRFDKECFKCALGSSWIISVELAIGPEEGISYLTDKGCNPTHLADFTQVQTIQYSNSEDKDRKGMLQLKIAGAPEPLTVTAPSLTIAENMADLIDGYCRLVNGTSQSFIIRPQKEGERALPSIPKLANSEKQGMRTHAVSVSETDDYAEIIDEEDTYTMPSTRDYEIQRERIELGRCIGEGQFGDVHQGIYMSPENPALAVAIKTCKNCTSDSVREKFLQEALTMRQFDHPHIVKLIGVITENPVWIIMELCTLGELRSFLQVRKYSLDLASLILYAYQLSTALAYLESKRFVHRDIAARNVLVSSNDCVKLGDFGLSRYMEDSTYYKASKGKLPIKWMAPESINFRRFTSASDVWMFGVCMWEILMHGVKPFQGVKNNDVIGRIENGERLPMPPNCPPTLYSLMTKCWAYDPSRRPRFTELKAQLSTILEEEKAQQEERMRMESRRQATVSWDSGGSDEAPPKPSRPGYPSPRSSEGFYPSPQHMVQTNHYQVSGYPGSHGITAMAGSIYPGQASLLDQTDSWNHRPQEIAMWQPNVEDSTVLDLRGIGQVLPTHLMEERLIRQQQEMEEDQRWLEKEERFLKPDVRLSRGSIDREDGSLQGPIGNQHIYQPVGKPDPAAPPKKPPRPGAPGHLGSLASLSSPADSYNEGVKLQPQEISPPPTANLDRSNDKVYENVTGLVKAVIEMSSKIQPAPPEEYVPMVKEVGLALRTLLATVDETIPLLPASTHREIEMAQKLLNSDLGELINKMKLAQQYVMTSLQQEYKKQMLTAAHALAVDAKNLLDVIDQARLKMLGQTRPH
For test [14], the system named is Fibrinogen (Alexa647-labelled). In words: fibrinogen binders on compound microarrays, profiling panel, artefact control for SMM control-protein annotation, biochemical, small-molecule microarray, 635/667 nm fluorescence (AID 1131).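 Also: z-score merges 667 nm fluorescence with per-spot signal-to-noise over triplicate slides.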 Conditions: fibrinogen-A647 binding fluorescence, higher = more signal.
In test [15] the target is Follistatin (Homo sapiens) (UniProt P19883). In words: follistatin binders on small-molecule microarrays, primary screen, biochemical, small-molecule microarray, 635/667 nm fluorescence (AID 1132). The note with it: FST binding, 635 nm fluorescence, higher = more signal.
Chain of Follistatin (Homo sapiens) (P19883 whole entry, looked up): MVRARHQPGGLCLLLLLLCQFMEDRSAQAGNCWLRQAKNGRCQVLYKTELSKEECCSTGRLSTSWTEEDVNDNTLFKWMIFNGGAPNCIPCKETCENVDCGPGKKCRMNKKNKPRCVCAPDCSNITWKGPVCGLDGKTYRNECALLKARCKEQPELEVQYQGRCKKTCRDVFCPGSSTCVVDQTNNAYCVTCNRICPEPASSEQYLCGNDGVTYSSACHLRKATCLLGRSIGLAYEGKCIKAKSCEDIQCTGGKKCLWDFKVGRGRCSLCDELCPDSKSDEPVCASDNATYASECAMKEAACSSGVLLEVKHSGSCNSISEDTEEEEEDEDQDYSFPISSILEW
Test [16] has as its target Fibroblast growth factor 2 (Homo sapiens) (UniProt P09038). In words: FGF2 binders on small-molecule microarrays, primary screen, biochemical, small-molecule microarray, 635/667 nm fluorescence (AID 1133). The note with it: small-molecule microarray binding, FGF2, fluorescence 635/667; higher = more signal.
Test [17] can be described thus: mitochondrial membrane potential change in A549 cells, profiling panel, cell-based, JC-1 fluorescence, basal, 24 h, 100 nL (AID 1138).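 Also: A549 lung adenocarcinoma cells under basal conditions with no added stimulus; test concentration not given here.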 The note with it: higher = more signal.
Test [18] relates to Lefty1. Nature of the test: Lefty1 binders on small-molecule microarrays, primary screen, biochemical, small-molecule microarray, 635/667 nm fluorescence (AID 1139). Conditions: small-molecule microarray binding, fluorescence 635/667; higher = more signal.
In test [19] the test system is wheat germ agglutinin (Triticum aestivum), Alexa647-labelled. Nature of the test: wheat germ agglutinin binders on compound microarrays, profiling panel, artefact control for SMM control-protein annotation, biochemical, small-molecule microarray, 635/667 nm fluorescence (AID 1140).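 Also: score merges 667 nm feature emission with signal to noise over triplicate slides.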 Conditions: WGA-A647 binding, 635 nm fluorescence, higher = more signal.
Test [20] concerns the target Luciferin 4-monooxygenase (Photinus pyralis) (UniProt P08659). In words: firefly luciferase enzyme inhibitors, primary screen, biochemical, luminescence, purified enzyme, 2006 set (AID 1141).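 Also: cell-free assay with purified firefly luciferase at 100 ng per well in PBS; test concentration not given here.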 The note with it: SteadyGlo luminescence, 30 min, higher = more signal, called active from +8 up or from −8 down.

Chain of Fibroblast growth factor 2 (Homo sapiens) (P09038 whole entry, looked up): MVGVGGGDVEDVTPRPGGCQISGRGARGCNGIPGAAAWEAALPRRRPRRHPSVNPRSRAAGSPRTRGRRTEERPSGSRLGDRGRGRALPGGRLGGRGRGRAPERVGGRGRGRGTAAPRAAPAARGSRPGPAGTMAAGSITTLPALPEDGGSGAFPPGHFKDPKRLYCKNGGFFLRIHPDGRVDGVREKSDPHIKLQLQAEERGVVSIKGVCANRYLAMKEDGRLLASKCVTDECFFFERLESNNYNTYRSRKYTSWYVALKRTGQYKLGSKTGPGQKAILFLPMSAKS
Chain of Luciferin 4-monooxygenase (Photinus pyralis) (P08659 whole entry, looked up): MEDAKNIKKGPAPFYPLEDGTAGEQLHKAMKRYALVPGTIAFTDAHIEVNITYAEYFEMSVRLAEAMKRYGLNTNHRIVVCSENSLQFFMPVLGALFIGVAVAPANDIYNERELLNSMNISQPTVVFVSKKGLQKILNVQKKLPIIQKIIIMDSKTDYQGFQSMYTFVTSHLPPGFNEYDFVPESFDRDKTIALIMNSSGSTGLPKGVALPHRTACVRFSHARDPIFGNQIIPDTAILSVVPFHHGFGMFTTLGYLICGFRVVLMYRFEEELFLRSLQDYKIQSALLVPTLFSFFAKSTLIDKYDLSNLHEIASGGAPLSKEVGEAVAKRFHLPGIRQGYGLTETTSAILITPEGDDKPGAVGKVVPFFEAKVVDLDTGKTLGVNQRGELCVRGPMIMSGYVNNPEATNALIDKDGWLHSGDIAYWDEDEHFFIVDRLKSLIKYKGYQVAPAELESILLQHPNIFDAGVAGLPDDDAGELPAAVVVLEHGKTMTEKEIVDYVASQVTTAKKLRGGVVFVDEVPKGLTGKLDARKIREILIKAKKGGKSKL

On to `CO[C@H]1COC(=O)[C@H](C)COC(=O)[C@H](Cc2ccccc2)NC(=O)CC=C[C@H]1C`, for which the composite z-score is -1.16 in test [1]; 0.62 in test [3]; 0.087 in [4]; -0.612 in [5]; -0.826 in [6]; 0.266 in test [7]. Further, the composite z-score was -1.02 in test [8]; 1.53 in [9]; -0.994 in [10]; -0.384 in test [11]; -1.55 in [12]; 0.195 in [13]. In addition, the composite z-score in test [14] was -1.04; in test [15], 1.42; in [16], 0.807; in [18] it was 1.16; in test [19] it was -1.5. Besides, in [2], the composite Z-score is 0.72 (inactive). Also, the z-score was 1.71 in test [17] and -1.14 (inactive) in [20].
Take `CC(C)N1CC=CC23O[C@@H]4/C=C\CCCOC(=O)C4[C@H]2C(=O)N(CCCCCO)[C@@H]3C1=O` (stereo not given in full): the composite z-score is -1.71 in test [1]; -0.448 in test [3]; -0.169 in test [4]; 0.945 in test [5]; -0.0414 in test [6]; 0.64 in test [7]. Also, the composite z-score in [8] is -1.74; in test [9] it was -1.9; in [10] it was -1.26; in [11], -2.21; in test [12], -1.79; in test [13], -0.925. Further, the composite z-score in [14] is -3.13; in test [15] it was -1.15; in [16], -1.03; in test [18], -1.52; in test [19] it was -1.78. Besides, the composite Z-score in test [2] is -0.0102 (inactive). Also, the z-score in [17] is 3.68; in test [20] it was -1.32 (inactive).
Take `CO[C@H]1COC(=O)[C@H](CCSC)NC(=O)CC=C[C@@H](C)COC(=O)[C@@H](OCc2ccccc2)C=C[C@@H]1C`: the composite z-score in [1] was -1.35; in test [3], -0.0914; in test [4], -0.102; in test [5] it was -0.498; in [6], -0.345; in [7], -0.0638. The composite z-score in [8] was 0.51; in test [9], 1.51; in test [10] it was -0.623; in test [11], -0.155; in test [12], -0.762; in test [13], -0.36. In addition, the composite z-score in test [14] is -1.22; in test [15], 1.18; in test [16], 1.46; in test [18], 1.63; in [19], -1.02. Besides, the composite Z-score in test [2] was -0.273 (inactive). In addition, the z-score is 0.676 in test [17] and -1.12 (inactive) in test [20].
Turning to `COC(=O)C1=CC(c2ccc(CO)cc2)=CC(c2cccs2)N(Cc2cccc(OC(F)(F)F)c2)C=C1C(=O)OC` (stereo not given), the composite z-score was 1.09 in test [1]; 0.0979 in [3]; -0.101 in test [4]; 0.671 in test [5]; 2.76 in test [6]; 0.641 in test [7]. Besides, the composite z-score is 1.34 in test [8]; -0.602 in [9]; 1.18 in test [10]; 2.15 in test [11]; 1.23 in test [12]; 0.409 in [13]. Moreover, the composite z-score is 0.97 in test [14]; 0.289 in test [15]; -0.316 in test [16]; 0.0703 in test [18]; 1.4 in test [19]. The composite Z-score in test [2] is 0.639 (inactive). Besides, the z-score was 1.49 in test [17] and -0.926 (inactive) in [20].
As to `CCCC=C(CCC)[C@@H](NS(=O)(=O)c1cccc(C(F)(F)F)c1)c1ccc(C(=O)OC)cc1`, the composite z-score is -0.0532 in test [1]; 1.7 in [3]; 1.06 in test [4]; 0.169 in test [5]; 0.455 in test [6]; 0.134 in test [7]. The composite z-score in test [8] was 0.601; in test [9], -1.35; in test [10], 0.804; in test [11], 0.54; in test [12], 0.4; in test [13] it was -0.209. The composite z-score was found to be 0.436 in test [14]; 0.572 in test [15]; 0.319 in test [16]; 0.0304 in test [18]; 0.295 in test [19]. In addition, the composite Z-score in [2] was 0.136 (inactive). Further, the z-score in test [17] is 0.622; in [20] it was 2.82 (inactive).
Turning to `CC(=O)NCCCC[C@@H]1NC(=O)[C@@H]2C[C@H](C(=O)NCCCCCCN(C)C)[C@H](c3ccc(O)cc3)N2C1=O`, the composite z-score in test [1] is -0.853; in test [3], -0.0396; in test [4], 0.112; in test [5], 0.57; in test [6], 1.92; in test [7], -0.234. In addition, the composite z-score in test [8] is 1.32; in test [9] it was 1.44; in test [10], 1.21; in [11], 2.82; in [12] it was 1.26; in [13], 0.383. Further, the composite z-score in [14] worked out at 0.53; in test [15], 1.34; in [16] it was 1.56; in [18], 1.58; in test [19] it was 1.25. Further, the composite Z-score in [2] was 0.67 (inactive). In addition, the values for the z-score in test [17] and in [20] were 0.543 and -0.916 (inactive), respectively.
